Measured values as given in PubChem BioAssay (Tox21).
Records with an inconclusive call do not appear. The source made the active and inactive calls. Calls follow the shape of the dose curve; as a rule, active = well fitted cell-killing curve with a large enough effect in the repeat runs; inconclusive = weak or mixed curves, or effect the other way; inactive = flat fitted curve, though single readings scatter.

Test: qHTS RealTime-Glo MT Cell Viability Assay in HepG2 cells - 40 hour (AID 1224870); also: nearly all actives have a fitted effect of over 50% in size
Settings: RealTime-Glo luminescence; series mostly up to 76.8 µM
From the text: National Center for Advancing Translational Sciences [NCATS]
NIH Chemical Genomics Center [NCGC]
U.S. Environmental Protection Agency [EPA]
National Institutes of Environmental Health Sciences [NIEHS]
National Toxicology Program [NTP]
U.S. Food and Drug Administration [FDA]
Measure of cell viability is critical in the cell-base assay. Analysis of cell viability is necessary for the characterization of cell responses to cytotoxic drugs and environmental stress. A RealTime-Glo MT Cell Viability Assay to monitor cell viability in real time of continues cell culture during 40 hours of compound treatment was used to screen Tox21 10K library compounds in HepG2 cells. The RealTime-Glo MT Cell Viability Assay is a nonlytic, homogeneous, bioluminescent method to measure cell viability in real time using a simple, plate-based method. The assay involves adding NanoLuc luciferase and a cell-permeant prosubstrate to cells in culture. Viable cells reduce the proprietary prosubstrate to generate a substrate for NanoLuc luciferase. This substrate diffuses from cells into the surrounding culture medium, where it is rapidly used by the NanoLuc Enzyme to produce a luminescent signal. The signal correlates with the number of viable cells, making the assay well suited for cytotoxicity studies.
Tox21 Assay Protocol Summary:
The mixture of HepG2 cell suspension and reagents were dispensed at 600cells/6 ul/well in 1536-well tissue culture treated black solid bottom plates using a Multidrop dispenser. After the assay plates were incubated at a 37 C/5% CO2 incubator for 5 hours, 23 nL of compounds dissolved in DMSO, positive and negative controls was transferred to the assay plate by a pintool work station. The plates were incubated at 37 C for 40 hours. The luminescence intensity were measured at 0h, 8h, 16h, 24h, 32h and 40h time points using ViewLux plate reader during compound treatment.

SMILES | outcome
CC(=O)Nc1ccccc1 | inactive
CC1=CC(=O)NS(=O)(=O)O1 | inactive
O=S1(=O)CC=CC1 | inactive
CCCCC(CC)COC(=O)CCCCC(=O)OCC(CC)CCCC (stereo not given) | inactive
CCCCCCCCCC | inactive
CCCC(C)=O | inactive
O=C(O)c1cc(O)c(O)c(O)c1 | inactive
COc1ccc(NC(C)=O)cc1N | inactive
CCCCCOC(C)=O | inactive
O=c1[nH]c(=O)n([C@H]2C[C@H](O)[C@@H](CO)O2)cc1Br | inactive
Nc1ccccc1[N+](=O)[O-] | inactive
CN(C)CCC(c1ccc(Cl)cc1)c1ccccn1 (stereo not given) | inactive
CC(C)(N)CO | inactive
CC1=C(C)S(=O)(=O)CCS1(=O)=O | inactive
C#C[C@]1(O)CC[C@H]2[C@@H]3CCC4=CC(=O)CC[C@@H]4[C@H]3CC[C@@]21C | inactive
CCCCCCCCCCCCCCCO | inactive
CCCCCCCC(=O)OC | inactive
CCC(O)OCCCOC (stereo not given) | inactive
C=C(C)C(=O)O[C@H]1C[C@@H]2CC[C@@]1(C)C2(C)C | inactive
CCCCN(CCCC)CCCC | inactive

SMILES | outcome
Cc1ccc(S(N)(=O)=O)cc1 | inactive
CCN(CC)c1ccc(C(=O)c2ccccc2C(=O)O)c(O)c1 | inactive
Cc1cccc(O)c1 | inactive
O=c1[nH]c(=O)n([C@H]2CCCO2)cc1F | inactive
CCCCCC/C(C=O)=C\c1ccccc1 | inactive
CCC(O)OC(O)CC (stereo not given) | inactive
CCCCCCCCCCCCOCCO | inactive
Cc1ccc2oc(=O)ccc2c1 | inactive
c1ccc(OCCOc2ccccc2)cc1 | inactive
O=c1[nH]nnc2ccccc12 | inactive
COS(C)(=O)=O | inactive
COc1ccc(Cl)cc1C(=O)NCCc1ccc(S(=O)(=O)NC(=O)NC2CCCCC2)cc1 | inactive
C#CCN(C)Cc1ccccc1 | inactive
O=C1CCC(N2C(=O)c3ccccc3C2=O)C(=O)N1 (stereo not given) | inactive
C=C(C)C(=O)Nc1ccc(Cl)c(Cl)c1 | inactive
O=C(O)c1cc(=O)c2c(OCC(O)COc3cccc4oc(C(=O)O)cc(=O)c34)cccc2o1 | inactive
C[C@H]1C[C@@H]2[C@H]([C@@H](O)C[C@@]3(C)[C@H]2CC[C@]3(O)C(=O)CO)[C@@]2(C)C=CC(=O)C=C12 | inactive
O=C(O)CCCC[C@@H]1SC[C@@H]2NC(=O)N[C@@H]21 | inactive
CCCCCCCCCCCCc1ccccc1 | inactive
O=C(OCCOCCOC(=O)c1ccccc1)c1ccccc1 | inactive
